Where “and” joins values, the source holds several entries; their conditions need not be identical. Equal entries are not always repeated. Records with an inconclusive call do not appear. A number with no mark means an inactive call. Calls come from the whole dose curve; as a rule, active = well fitted inhibition curve with a large enough effect; inconclusive = small, poorly fitted or top-dose-only effect; inactive = flat fitted curve, though single readings scatter.
System: KB-3-1
Test: Cytotoxic Profiling of Annotated Libraries Using Quantitative High-Throughput Screening (AID 1296008); note: nearly all actives have a fitted effect of over 60% in size
Conditions: Five cell lines viability, CellTiter-Glo ATP luminescence, 48-72 h; max response: active compounds read low
Excerpt: Cell-based phenotypic screening is a commonly used approach to discover biological pathways, novel drug targets, chemical probes and high-quality hit-to-lead molecules. Many hits identified from high-throughput screening campaign are ruled out through a series of follow-up potency, selectivity/specificity, and cytotoxicity assays. Prioritization of molecules with little or no cytotoxicity for a more in-depth downstream evaluation influence the future direction of projects, so cytotoxicity profiling of the screening libraries at early stage is essential for increasing the likelihood of candidate success. […] For the annotated library, we also examined the primary targets and mechanistic pathways regularly associated with cell death. To our knowledge, this is the first study to use high-throughput screening to profile large libraries for cytotoxicity assessment in both normal and cancer cell lines. In summary, the results generated here constitutes a valuable resource for the scientific community and provides insight on identifying cytotoxic compounds with particular mechanisms of action, and prioritizing compounds with suitable cytotoxicity profile for further evaluation.
A pintool (Kalypsys) was used to transfer 23 nL of compound solution to the 1536-well assay plates. After 48 or 72 hr incubation at 37 degree Celsius, 5% CO2 and 95% humidity, 2.5 uL of CellTiter-Glo (Promega) was dispensed into each well using a dispenser (Aspect Automation, St. Paul, MN) with solenoid valves (Lee Valves, Westbrook CT). Plates were left at room temperature for 10 min before imaging the ATP-coupled luminescence using a ViewLux microplate imager (PerkinElmer, Waltham, MA).
% is set by controls: 0 for no effect and ±100 for the full control effect.

SMILES	max response
CN(CCCN1c2ccccc2CCc2ccccc21)CC(=O)c1ccc(Cl)cc1	3.26%
Cc1cccc(C)c1NC(=O)c1ccccc1C(=O)O	-0.148%
Cc1cc2c(OCC(CNC(C)(C)C)OC(=O)c3ccccc3)cccc2[nH]1 (stereo not given)	-8.32%
C#C[C@]1(O)CC[C@H]2[C@@H]3[C@H](C)CC4=C(CCC(=O)C4)[C@H]3CC[C@@]21C	-4.12%
NC(=O)n1c(O)c(C(=O)c2cccs2)c2cc(Cl)ccc21	2.04%
CCN(CC)CCNC(=O)c1cc(Br)c(N)cc1OC	-23.2%
NC(=O)C1(N2CCCCC2)CCN(CCCC(=O)c2ccc(F)cc2)CC1	5.68%
CCOc1ccccc1C(N)=O	-15.7%
N#CCC(=O)NN	-1.35%
CCC1NC(=O)c2cc(S(N)(=O)=O)c(Cl)cc2N1 (stereo not given)	-10.4%
CC(=O)O[C@]1(C(C)=O)CC[C@H]2[C@@H]3C=C(Cl)C4=CC(=O)CC[C@]4(C)[C@H]3CC[C@@]21C	2.1%
Cc1cc(C)cc(OCC2CNC(=O)O2)c1 (stereo not given)	2.21%
O=C(O)CCC(=O)Nc1ccc(S(=O)(=O)Nc2nccs2)cc1	14.8%
c1ccc(CC2=NCCN2)cc1	-6.13%
CCc1ccc(C(=O)C(C)CN2CCCCC2)cc1 (stereo not given)	-1.02%
CO[C@]12C[C@@H](COC(=O)c3cncc(Br)c3)CN(C)[C@@H]1Cc1cn(C)c3cccc2c13	9.31%
NS(=O)(=O)c1cc2c(cc1Cl)NC(CC1CCCC1)NS2(=O)=O (stereo not given)	7.67%
C[N+]12CCC(CC1)C(OC(=O)C(O)(c1ccccc1)c1ccccc1)C2 (stereo not given)	1.71%
CC(=O)Nc1ccc(OC(=O)c2ccccc2OC(C)=O)cc1	-4.86%
O=S(=O)(O)c1ccc(O)cc1	-1.6%

SMILES	max response
CCc1nn(CCCN2CCN(c3cccc(Cl)c3)CC2)c(=O)n1CCOc1ccccc1	3.08% and -5.51%
Cc1ccccc1OCC(O)CO (stereo not given)	1.58%
O=C(O)CCc1nc2ccccc2[nH]1	-8.67%
C[C@]12CCC(=O)C=C1C=C[C@@H]1[C@@H]2CC[C@@]2(C)[C@H]1CC[C@@]21CCC(=O)O1	-4.54%
CCCCCN=C(N)N/N=C/c1c[nH]c2ccc(OC)cc12	1.55%
CN(Cc1ccc(C(C)(C)C)cc1)Cc1cccc2ccccc12	-4.26% and -7.03%
Cc1ccc(S(=O)(=O)NC(=O)NC2CCCC2)cc1	5.86%
CN1CCN(C2=Nc3ccccc3Sc3ccc(Cl)cc32)CC1	-8.12%
Cc1c(-c2ccccc2)oc2c(C(=O)OCCN3CCCCC3)cccc2c1=O	-3.83%
O=C(CN1CCN(Cc2ccc3c(c2)OCO3)CC1)N1c2ccccc2Sc2ccccc21	6.91%
CC(=O)N[C@@H](CCC(=O)O)C(=O)O	-11.1%
O=C(NC1CCN(CCc2c[nH]c3ccccc23)CC1)c1ccccc1	-0.418%
O=[N+]([O-])c1cccc(S(=O)(=O)NCCNS(=O)(=O)c2cccc([N+](=O)[O-])c2)c1	2.2%
C/C=C/C=N/NC(=O)c1ccncc1	-15.9%
C#C[C@]1(O)CC[C@H]2[C@@H]3CCC4=CC(=O)CC[C@@H]4[C@H]3CC[C@@]21CC	-1.4%
CCN1CCCC(OC(=O)C(c2ccccc2)c2ccccc2)C1 (stereo not given)	-9.59%
O=C(NCCc1c[nH]c2ccccc12)c1cccnc1	-10.3%
COc1ccc(C(Cl)=C(c2ccc(OC)cc2)c2ccc(OC)cc2)cc1	9.01%
CO[C@H]1C=CO[C@@]2(C)Oc3c(C)c(O)c4c(O)c(c(/C=N/N5CCN(C)CC5)c(O)c4c3C2=O)NC(=O)/C(C)=C\C=C[C@H](C)[C@H](O)[C@@H](C)[C@@H](O)[C@@H](C)[C@H](OC(C)=O)[C@@H]1C	-19.7%
CN(C)C(=O)Nc1ccc(Cl)c(Cl)c1	-25.2%
